Compound activity deposited in PubChem BioAssay by several laboratories.
sEH inh = inhibitors of human soluble epoxide hydrolase. AID 707. recombinant human sEH enzymatic activity assay. 0.34% of 91,000 active. inhibition, % at 2 µM; in the data active means inhibition above about 80%
sEH act = soluble epoxide hydrolase (human) activation; P34913; purified human sEH enzymatic activity, activator screen; activation, % at 2 µM; 0.04% of 91,000 active; AID 717; in the data active means activation above about 37%
Cav32 inh = human Cav3.2 channel inhibition, primary screen; AID 449739; Cav3.2-expressing cells, Fluo-4 calcium fluorescence FDSS; active compounds read low; 4% of 100,000 active; O95180; B-score at 10 µM;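 active means single-dose well whose peak fluorescence ratio is a statistical outlier from its plate by either plate-standardised score or position-corrected B-score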
NFkB transloc inh = blocks IL-1B driven NFkB nuclear translocation in HUVEC cells; HUVEC IL-1B NFkB p65 nuclear translocation imaging; inhibition, % at 2 µM; 0.43% of 94,000 active; AID 796;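 active means inhibition above about 30% together with a positive call from visual inspection of the well image, limit read from the data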;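 further: nuclear over cytoplasmic p65 intensity ratio measured by imaging; 0% = IL-1B stimulated DMSO wells and 100% = unstimulated DMSO wells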
NFkB transloc pot = enhances IL-1B driven NFkB nuclear translocation; HUVEC IL-1B NFkB p65 nuclear translocation imaging; activation, % at 2 µM; 0.3% of 94,000 active; AID 819;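 active means activation above 40%, about the mean plus 3 SD, also judged a hit on visual image review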;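 further: percent activation is computed from the nuclear over cytoplasmic p65 intensity ratio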
HUVEC tox IL1B = toxic to HUVEC cells under IL-1B stimulation. cell count reduction, % at 2 µM. 0.41% of 94,000 active. HUVEC cell count loss, Hoechst imaging, IL-1B stimulated;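 active means cell count reduction more than 3 SD above the screen-wide mean, cut at about 70% in these data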;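 further: normalized per plate to untreated control cells as the no-loss baseline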
Starred values were filed as active, the others as inactive; / = no result shown. In the library only some 4.6% were active in any assay of this set; here they are far more common.

SMILES	sEH inh	sEH act	Cav32 inh	NFkB transloc inh	NFkB transloc pot	HUVEC tox IL1B
Cc1ccc(S(=O)(=O)NCC(=O)OC(C(=O)c2ccccc2)c2ccccc2)cc1 (centres undefined)	-7	5	-3.5*	13	-13	-118
O=c1ccc(NS(=O)(=O)c2ccc(Cl)cc2)cn1Cc1ccc(Cl)c(Cl)c1	-7	7	-4.4*	3	-3	19
Cc1cc(C)c(S(=O)(=O)/N=C2\C=CC(=O)C(Cl)=C2)c(C)c1	11	-10	-1.1	31*	-31	23
COC(=O)c1cc2occc2n1CC(=O)Nc1ccc(C)cc1C	-9	7	0.4	-16	17	-3
CCCC(=O)N1CCN(c2ccc([N+](=O)[O-])c(NC(C)c3ccccc3)c2)CC1 (centres undefined)	-2	2	-6.3*	1	-1	-32
COc1ccc(NC(=O)CCSc2nnc(C)s2)cc1	8	-6	0.4	-25	25	-19
O=C(Nc1ccccc1-c1nnc(SCc2ccc(Cl)cc2)o1)c1ccccc1	-2	3	-4.2*	-13	13	-17
NC(=O)C1CCN(C(c2ccccc2)c2nnnn2C2CCCC2)CC1 (centres undefined)	-7	7	0.5	-24	24	-33
CSc1cccc(NC(=O)C(C)Sc2ccc(C)cc2)c1 (centres undefined)	3	-1	/	-12	12	2
Cc1nc(C2CCCCC2)c(-c2ccccc2)c(N2CCOC2=O)c1C	/	/	-0.072	/	/	/
CCC(C)Oc1cccc(C(=O)Nc2ccccc2N2CCOCC2)c1 (centres undefined)	-10	12	-5.3*	-9	9	-23
CC(C)(C)n1nc2c(c1NC(=O)COc1ccc(Cl)cc1)CSC2	22	-20	-4.4*	24	-24	-1
Cc1ccc(S(=O)(=O)n2ccc(OC(=O)c3cccs3)n2)cc1	/	/	0.39	/	/	/
CC(C)OC(=O)CSc1nnc(CNc2cccc(Cl)c2)n1C	13	-11	0.62	-2	2	-40
CC(NC(=O)CC12CC3CC(CC(C3)C1)C2)C(=O)O (centres undefined)	-4	7	-3.5*	-2	2	-13
Cc1cccc(C)c1-n1c(C)cc(/C=C2\NC(=O)NC2=O)c1C	19	-15	-6.8*	27	-27	-2
COc1ccc(CC(=O)Nc2cc(Cl)ccc2O)cc1	1	2	-1.6	6	-6	-16
NS(=O)(=O)c1ccc(NS(=O)(=O)c2ccc(NC(=O)c3ccc(-c4ccccc4)cc3)cc2)cc1	9	-9	/	5	-5	-24
CC(=O)N1CCN(S(=O)(=O)c2cccc(C(=O)Nc3nc4c(s3)CCCC4)c2)CC1	62	-61	0.39	-11	11	0
CC(C(=O)OCC(=O)Nc1ccc(S(=O)(=O)N2CCCCC2)cc1)N1C(=O)c2ccccc2C1=O (centres undefined)	37	-36	-5.7*	1	-1	3
O=C(Nc1nnc(C2CC2)s1)c1cc2c(s1)CCCCCC2	1	-2	0.066	-7	7	-19
N#C/C(=C(/O)CN1C(=O)c2ccccc2C1=O)c1nc2ccccc2[nH]1	-7	6	-4.2	-3	3	80*
CC(C)CCn1c(N2CCN(c3cccc(Cl)c3)CC2)nc2c1c(=O)[nH]c(=O)n2C	/	/	-8.5*	/	/	/
CCOC(=O)c1cnc(-n2nc(C)cc2C)nc1NC(C)c1ccccc1 (centres undefined)	/	/	-8.8*	/	/	/
O=C(Cn1cnc2c(oc3ccccc32)c1=O)NCCc1ccccc1	16	-16	0.089	-16	16	-43
SMILES	sEH inh	sEH act	Cav32 inh	NFkB transloc inh	NFkB transloc pot	HUVEC tox IL1B
CCOC(=O)N1CCC(NC(=O)CCC(=O)N2CCOc3ccccc32)CC1	31	-30	0.0096	8	-8	-28
O=C(NCc1ccc(Cl)cc1)C(=O)NCC1OCCN1S(=O)(=O)c1cccs1 (centres undefined)	/	/	-6*	/	/	/
COc1cc(C(=O)Nc2ccc(S(=O)(=O)N3CCc4ccccc43)cc2)cc(OC)c1OC	1	-3	-5.3*	-22	22	13
CCOC(=O)Cc1csc(NC(=O)c2c(-c3ccccc3)noc2C)n1	-1	0	0.081	-10	10	-32
Cc1ccc(-n2ncc3c(NCc4ccco4)ncnc32)c(C)c1	/	/	0.76	/	/	/
O=C(Nc1cccc(F)c1)C1CCN(c2nnnn2-c2ccccc2)CC1	49	-50	-7.5*	-2	2	-11
